Source: PubChem
Sampled rows, rich in hits. Any-hit rate of the full collection: about 2%.
Y pestis TopoI – inhibitors of Yersinia pestis topoisomerase I; Y. pestis Topo-I cleavage product accumulation, plate reader; activity, % at 10 µM; AID 504884; actives 0.064% (n = 360,000); in the data active means activity above about 50%, passing the limit was not always enough
PrP UTR inh – suppresses PrP 5' UTR mRNA reporter expression. cell-based PrP 5' UTR mRNA reporter, plate reader. actives 0.35% (n = 340,000). inhibition, % (test concentration not listed); in the data active means inhibition above about 52%; further: 0 = median of the neutral control wells
BJeLR lethal – kills HRASV12-expressing BJeLR cells; BJeLR (HRASV12) viability, CellTiter-Glo ATP luminescence, 48 h; inhibition, % (concentration not given with the values); actives 0.17% (n = 300,000); AID 1554; in the data active means inhibition above about 50%
PrPC TRFRET – reduces human prion protein on the cell surface. AID 720596. inhibition, % at 13.8 µM. cell surface PrPC, TR-FRET read-out. actives 0.43% (n = 370,000). P04156; in the data active means inhibition above about 24%; further: 0% = median of the test wells and 100% = reference compound wells
PfHsp40 rescue – rescue of PfHsp40-mediated yeast toxicity; actives 0.68% (n = 340,000); S. cerevisiae expressing PfHsp40, growth rescue, ATP luminescence; AID 504582; growth rescue, % at 12.5 µM; in the data active means growth rescue above about 28%, passing the limit was not always enough;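 further: yeast W303a lacking pdr1 and pdr3 grown in galactose medium; growth measured after three days at 30 °C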
CCHFV vOTU inh – CCHFV vOTU protease inhibition | Pep-AMC fluorescence | AID 651958 | actives 0.55% (n = 370,000) | inhibition, % at 11.5 µM; in the data active means inhibition above about 30%; further: 0% = vehicle wells with enzyme and 100% = no enzyme wells
PrPC TRFRET cf – confirmation of inhibitors of cell surface human prion protein. shares compounds with PrPC TRFRET. cell surface PrPC level, TR-FRET. inhibition, % at 13.8 µM. actives 65% (n = 1,500). AID 743200; in the data active means inhibition above about 25%
LD9 cytotox – kills or reduces viability of LD9 cells in PrPc counter-screen. inhibition, % at 13.8 µM. actives 29% (n = 1,500). shares compounds with PrPC TRFRET. LD9 cells cytotoxicity, luminescence viability. AID 743201; in the data active means inhibition above about 9.5%
Starred values were filed as active, the others as inactive; ? = inconclusive; nt = no result given.

SMILES	Y pestis TopoI	PrP UTR inh	BJeLR lethal	PrPC TRFRET	PfHsp40 rescue	CCHFV vOTU inh	PrPC TRFRET cf	LD9 cytotox
O=C(c1ccccc1)c1c[nH]c(C(=O)NNc2ccccc2)c1	10	-34	-7	27*	1	4	24	7
COC(=O)/C=C/S(=O)(=O)c1ccc(NC(C)=O)cc1	-2	-5	0	77*	5	-1	-1	94*
Cc1cccc(N2CCN(C(=O)c3cc(S(=O)(=O)N4CCCC4)cn3C)CC2)c1C	26	2	16	24*	1	-4	16	4
O=C(COC(=O)c1ccc(Cl)nc1)Nc1ccc(S(=O)(=O)N2CCCC2)cc1	-9	-10	0	-6	0	6	nt	nt
C=CCn1cc(/C=N/Nc2nc3ccccc3[nH]2)c2ccccc21	-21	-55	4	27*	0	7	24	14*
COc1ccc(C(=O)NNC(=O)C(Cc2ccc(O)cc2)NC(=O)c2ccccc2NC(=O)c2ccc(OC)cc2)cc1 (stereo not given)	5	1	-8	119*	0	10	2	-4
O=C(Nc1ccc2c(c1)OCO2)NC1CCN(S(=O)(=O)c2ccc(F)cc2)CC1	nt	nt	nt	3	nt	-5	nt	nt
COc1cc(NS(=O)(=O)c2ccc(NC(=S)NC(=O)/C=C/c3ccc(F)cc3)cc2)ncn1	0	-10	-1	0	0	8	nt	nt
NC(=O)CSc1nc(-c2ccccc2)nc2ccccc12	-1	-9	-4	70*	-1	-4	72*	-9
CCC(=O)N1CCN(c2ccc(NC(=O)c3ccc([N+](=O)[O-])o3)cc2)CC1	-2	-10	-4	11	0	-1	nt	nt
COc1ccccc1Cn1c(=S)[nH]c2ccc(F)cc2c1=O	-3	-17	-5	108*	-1	-8	131*	-5
Cc1cc(O)cc(O)c1/C=N/NC(=O)c1ccc2c(c1)OCCO2	-2	nt	nt	32*	nt	12	25*	21*
OC(CN1C2=NCCN2c2ccccc21)c1ccc2c(c1)OCO2 (stereo not given)	0	1	0	53*	-1	-7	2	5
CC(C)NC(=S)n1cc(C(=O)c2cc(Cl)cc(Cl)c2O)cn1	-5	-11	1	41*	-1	3	10	-3
CC(C)NC(=O)N(C)C[C@H]1OCc2cn(nn2)CCCC(=O)N([C@H](C)CO)C[C@@H]1C	nt	nt	nt	-3	nt	-6	nt	nt
Cc1ccc(NC(=O)c2cc(S(=O)(=O)N(C)C)ccc2N2CCCC2)cc1F	10	-15	-1	63*	0	11	54*	-6
c1ccc(Cn2nnnc2C(c2cccs2)N2CCCCCC2)cc1 (stereo not given)	8	-27	7	28*	1	0	22	1
S=C(Nc1cc(Cl)cc(Cl)c1)NC(c1ccccc1)c1ccccc1	nt	nt	nt	18	nt	nt	nt	nt
C#CCN1CC(N(C)CCOC(=O)CCCc2ccccc2)CS1(=O)=O (stereo not given)	nt	nt	nt	-6	nt	-1	nt	nt
CCN(CC)CC(C)(C)C(=O)/C=C/c1ccc(/C=C/C(=O)C(C)(C)CN(CC)CC)cc1	18	46	nt	90*	0	-4	105*	96*
S=c1nc(Cc2ccc(Cl)cc2)[nH]c2ccccc12	21	-16	-3	29*	1	3	60*	-3
O=C(NCC1(c2ccccc2)CCCC1)C(=O)NCC1(c2ccccc2)CCCC1	4	-4	-2	-7	0	-2	nt	nt
COc1ccc(-n2nnnc2CNC(=O)C2CC(=O)N(c3ccc(F)cc3)C2)cc1 (stereo not given)	-8	nt	nt	31*	nt	2	3	-3
CN(C1CCCC1)C1CCN(C(=O)CNC(=O)/C=C/c2ccccc2)CC1	1	-8	-7	-1	1	-12	nt	nt
CCOC(=O)NC(=O)CSc1ccc2ccccc2n1	11	-18	-4	49*	0	1	49*	-9
SMILES	Y pestis TopoI	PrP UTR inh	BJeLR lethal	PrPC TRFRET	PfHsp40 rescue	CCHFV vOTU inh	PrPC TRFRET cf	LD9 cytotox
C=C1c2cccc(O)c2C(=O)C2C(=O)[C@]3(O)C(=O)C(C(N)=O)C(=O)[C@@H](N(C)C)[C@@H]3[C@@H](O)[C@H]12 (stereo not given in full)	-12	-19	nt	40*	60*	13	-2	0
COc1cccc(NC(=O)Nc2nc(SC)ns2)c1	4	-88	-11	12	-1	0	nt	nt
COc1cc(O)c(C(CC(=O)N2CCC(C)CC2)c2ccc3c(c2)OCO3)c(OC)c1 (stereo not given)	nt	nt	nt	-7	nt	nt	nt	nt
Cc1cccc(C(=O)NC(=S)NCc2ccccc2)c1	10	-38	0	10	19	15	nt	nt
CC[C@@H](C(=O)[C@@H](C)[C@@H](O)[C@H](C)CCc1ccc(C)c(O)c1C(=O)O)[C@H]1O[C@](CC)([C@H]2CC[C@](O)(CC)[C@H](C)O2)C[C@@H]1C	10	-25	2	75*	184*	19	69*	44*
COC(=O)CS(=O)(=O)c1nnc([C@H](Cc2ccccc2)NC(=O)OC(C)(C)C)o1	5	16	12	3	0	11	nt	nt
CC(C)CC(N)c1csc(Nc2cnccn2)n1 (stereo not given)	6	nt	nt	31*	nt	11	26*	-5
COC(=O)C1=C(C)N(CC(C)C)C(=S)NC1c1ccc(Cl)cc1 (stereo not given)	nt	nt	nt	12	nt	16	nt	nt
O=C1C2C3C=CC(CC3)C2C(=O)N1c1ccc(F)cc1 (stereo not given)	1	-11	9	-5	0	-15	nt	nt
CCCc1noc2c1/C(=N\O)CC(c1ccccc1)C2 (stereo not given)	6	-14	4	24*	0	8	5	6
O=C(NCCc1c[nH]c2ccccc12)OCc1cn(-c2ccc(Cl)cc2)nn1	nt	nt	nt	11	nt	2	nt	nt
CCOC(=O)[C@@]12CCC3=C1N(CCC3)C(=O)[C@H](CC(=O)NCC1CCCCC1)C2	nt	nt	nt	12	nt	1	nt	nt
O=C1CCC[C@H]2C[C@H](NCc3cccc(Cl)c3)CC[C@]23CCCN13	nt	nt	nt	2	nt	nt	nt	nt
CC1CCc2cc(F)cc3c(O)c(C(=O)NCC4CCCO4)c(=O)n1c23 (stereo not given)	-1	-15	-8	31*	?	7	40*	-5
COC(=O)C1=C(C)N(Cc2ccccc2)C(=NCc2cccc(C(F)(F)F)c2)N[C@H]1c1cccc(C(F)(F)F)c1	3	-15	nt	nt	2	nt	nt	nt
C=C1[C@@H](C)C2[C@H](Cc3ccccc3)NC(=O)[C@]23[C@H](OC(C)=O)/C=C/[C@@](C)(O)C(=O)[C@@H](C)C/C=C/[C@H]3[C@@H]1O (stereo not given in full)	nt	nt	nt	43*	nt	-2	38*	2
